Screening data from PubChem BioAssay.
Anthrax LF inh2 = anthrax lethal factor protease inhibition. multiplex microsphere protease cleavage assay, LF. inhibition, % at 10 µM. 360,000 compounds, 0.12% hits. AID 588501; note: plate controls were buffer without enzyme for full effect and enzyme alone for no effect
Target sequence (P15917 whole entry, looked up): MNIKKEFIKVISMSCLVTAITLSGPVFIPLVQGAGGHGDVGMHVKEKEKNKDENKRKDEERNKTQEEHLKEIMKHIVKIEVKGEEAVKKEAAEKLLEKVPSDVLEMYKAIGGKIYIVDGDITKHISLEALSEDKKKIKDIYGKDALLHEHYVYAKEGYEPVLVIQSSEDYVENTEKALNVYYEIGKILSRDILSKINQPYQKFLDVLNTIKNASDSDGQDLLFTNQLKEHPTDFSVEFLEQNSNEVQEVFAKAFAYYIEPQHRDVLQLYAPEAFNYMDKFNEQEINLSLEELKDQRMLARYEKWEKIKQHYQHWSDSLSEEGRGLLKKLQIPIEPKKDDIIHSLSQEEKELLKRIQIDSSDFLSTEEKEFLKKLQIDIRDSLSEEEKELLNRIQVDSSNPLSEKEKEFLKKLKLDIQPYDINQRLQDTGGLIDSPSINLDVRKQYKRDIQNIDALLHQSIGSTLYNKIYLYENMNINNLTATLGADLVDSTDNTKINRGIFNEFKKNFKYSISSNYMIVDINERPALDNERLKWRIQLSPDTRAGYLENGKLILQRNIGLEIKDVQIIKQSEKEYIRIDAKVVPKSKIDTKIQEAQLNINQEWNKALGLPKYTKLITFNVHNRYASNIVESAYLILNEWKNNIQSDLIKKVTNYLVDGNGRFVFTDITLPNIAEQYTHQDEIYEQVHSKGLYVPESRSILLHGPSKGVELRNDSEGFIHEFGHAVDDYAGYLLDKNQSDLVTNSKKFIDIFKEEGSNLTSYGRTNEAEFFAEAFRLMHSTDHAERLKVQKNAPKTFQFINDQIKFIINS
SARS 3CLpro inh = SARS-CoV 3CLpro protease inhibition; P0C6X7; recombinant SARS-CoV 3CLpro, quenched FRET peptide cleavage; inhibition, % at 6 µM; 290,000 compounds, 0.14% hits; in the data active = inhibition above about 12%
Bead autofluor = counter-screen for toxin protease inhibitors: compound fluorescence. 360,000 compounds, 3.1% hits. fluorescence intensity (concentration not given with the values). compound autofluorescence counterscreen, microsphere flow cytometry; hits give high values; in the data active = fluorescence intensity above about 16000; inconclusive = no clear call, values can overlap the other calls
BoNT F protease = blocks Botulinum neurotoxin F light chain protease | Multiplex microsphere protease cleavage assay, flow cytometry | inhibition, % at 10 µM | 360,000 compounds, 0.22% hits | AID 588497; in the data active = inhibition above about 35%, passing the limit was not always enough; inconclusive = no clear call, values can overlap the other calls; note: plate controls were buffer without enzyme for full effect and enzyme alone for no effect
BoNT-A LC inh2 = blocks Botulinum neurotoxin A light chain protease; multiplex microsphere protease substrate cleavage, flow cytometry; inhibition, % at 10 µM; 360,000 compounds, 0.17% hits; AID 588499; note: plate controls were buffer without enzyme for full effect and enzyme alone for no effect
DUSP3 inh = blocks human VHR1 dual specificity phosphatase; P51452; 290,000 compounds, 0.52% hits; inhibition, % at 13.3 µM; AID 1654; recombinant VHR phosphatase, pNPP absorbance; in the data active = inhibition above about 50%
* hit, by the source's call; ? = inconclusive; . = not tested or not shown. Hits are enriched below; roughly 3.9% of the tested compounds scored in any of these assays. Cut-off read from the data, not from the text of the source, unless noted: active = inhibition above about 30%; inconclusive = no clear call, values can overlap the other calls; inactive = below that.

SMILES	Anthrax LF inh2	SARS 3CLpro inh	Bead autofluor	BoNT F protease	BoNT-A LC inh2	DUSP3 inh
CCOC(=O)CSc1nnc(CNC(=O)c2ccc(S(=O)(=O)N3CCCC3)cc2)n1C	1	-2	22679*	8	2	-20
CCOC(=O)c1c(C)c(C(=O)NCc2cccs2)c(C)n1C	-7	0	17882*	-9	-8	19
CSc1nncn1/N=C/c1ccccc1F	-1	-8	23258*	-6	?	-6
Cc1cccc(C)c1NS(=O)(=O)c1ccc(-c2cnc(C3CC3)o2)cc1	2	3	5669	1	0	-2
CCN1CCSc2ccc(C(=O)NCc3ccc(OC(C)C)cc3)cc21	-5	3	6592	6	-1	53*
CCc1ccc(Nc2n[n+](-c3ccccc3)c(-c3ccc(N(CC)CC)cc3)s2)cc1	19	-6	19557*	-27	23	25
CCN1CCc2nc(NC(=O)c3ccccc3)sc2C1	15	-1	18645*	-2	10	-7
COc1nn(CC(=O)N2N=C(C)CC2(O)C(F)(F)F)cc1[N+](=O)[O-] (stereo not drawn)	-3	-1	24478*	-4	-2	4
CC(C)(C)C1CCc2onc(C(=O)N3CCOCC3)c2C1 (stereo not drawn)	1	-3	11821	0	0	0
O=C1NCCCC2c3cc(O)c4ccccc4c3OC12N1CCCCC1 (stereo not drawn)	.	4	.	.	.	7
C/C=C(\C)CN1CCc2cc(OC)c(OC)cc2C1	-4	0	24105*	-7	-2	-32
Cn1c(Cc2ccccc2)nnc1SCC(=O)Nc1ccccc1	-4	-3	7070	-15	-3	17
COc1ccc(CCNC(=O)c2cnn(-c3ccc(C)c(C)c3)c2NC(=O)c2ccco2)cc1OC	-1	0	22833*	6	?	-6
O=C(NNC(=O)C1COc2ccccc2O1)c1ccccc1 (stereo not drawn)	-2	-5	22774*	-4	1	28
CC(=O)Nc1nnc(/C=C/c2cccc([N+](=O)[O-])c2)s1	-2	-2	4252	63*	0	-2
O=C(NCc1ccc2c(c1)OCO2)c1c(Cl)cccc1Cl	10	1	4153	12	-1	56*
O=C(Nc1ccc(Cc2nc3ccccc3s2)cc1)c1ccncc1	-2	1	6385	-4	-2	8
Cn1c(=O)c2c(nc(N3CCN(c4ccccn4)CC3)n2Cc2ccccc2Cl)n(C)c1=O	1	-2	21245*	7	?	22
Cc1cccc(CSCCNC(=O)CSCc2ccc([N+](=O)[O-])cc2)c1	.	5	.	.	.	32
O=C(CSc1nnc(-c2ccc(O)cc2)o1)Nc1ccccc1Br	-1	-3	4896	-5	0	-11
COc1cccc(C2C(C(=O)OC(C)C)=C(C)Nc3ncnn32)c1 (stereo not drawn)	-10	4	20726*	-5	?	14
CC1=C(C(=O)N(C)C)CC(CC(=O)NC2CC2)C(=O)N1Cc1ccccc1 (stereo not drawn)	-6	.	3712	2	0	.
CC(C)CNC(=O)c1cc2nc(C3CC3)cc(C(F)(F)F)n2n1	-2	-4	3223	-25	1	.
O=C(CC(C(=O)N1CCc2ccccc21)n1ccnc1)NCc1ccccc1 (stereo not drawn)	-5	0	18019*	9	10	24
COC(=O)c1c(NC(=O)Cc2cccs2)sc2c1CCCC2	0	6	2143	-12	0	10
SMILES	Anthrax LF inh2	SARS 3CLpro inh	Bead autofluor	BoNT F protease	BoNT-A LC inh2	DUSP3 inh
O=C(Nc1ccccc1C(=O)N1CCCCC1)C1CCCCC1	0	4	22702*	-1	-2	-3
CCOc1ccc(/C=N/OCC(=O)NCc2ccc3c(c2)OCO3)cc1OC	-2	5	2575	-4	0	39
COc1ccc(Cl)cc1N1C(=O)/C(=C\c2sccc2C)N=C1SCC(=O)NC1CC1	0	6	11435	-12	-1	-12
COc1ccc(C2c3c4c(n(C)c3CCN2C)CCN(C)C4c2ccc(OC)cc2)cc1 (stereo not drawn)	-2	6	16735*	-1	-1	16
O=C(Nc1sc2c(c1C(=O)NCc1ccco1)CCCC2)c1ccc2c(c1)OCO2	-5	1	21722*	6	5	3
CNC(C)C(=O)NC(C(=O)NC(C)C(=O)Nc1cccc2ccccc12)C(C)C (stereo not drawn)	-3	.	3620	-8	0	.
CN1CCN(/C=N/c2c(C#N)cnn2Cc2ccccc2)CC1	-5	-1	20606*	-3	?	13
COc1cccc(C(=O)N2CCN(Cc3ccccc3Br)CC2)c1	12	8	2805	?	3	17
COc1ccc(C(=O)c2ccccc2C(=O)c2ccccc2)cc1	-6	.	3683	-7	0	.
Cc1ccc(N2C(=O)CSC2c2c(F)cccc2Cl)cc1 (stereo not drawn)	-11	4	17035*	13	?	-2
C#CCN(C#N)c1nc(NCC)nc(NC(C)C)n1	0	2	23207*	0	0	2
CCc1nnc(NC(=O)Nc2ccccc2OC)s1	-7	-3	22103*	1	?	0
CCOC(=O)c1sc(NC(=O)CSc2ncn(-c3ccccc3)n2)nc1C	3	-3	4318	4	1	6
CC/C(=N\NC(=O)C1CCCC1)c1cccc(Br)c1	0	4	5302	9	0	11
O=C(Cn1nnc(-c2cccs2)n1)N1CCc2ccccc2C1	-12	1	21633*	2	1	20
CCOc1c(OC)ccc2c3c(c(=O)oc12)CCCC3	-3	-3	22747*	3	1	15
CC1Cc2ccccc2N1C(=O)c1cnc2ccccn2c1=O (stereo not drawn)	-2	-1	23725*	-5	-2	28
Cc1cccc(-n2c(-c3csc(C)c3)n[nH]c2=S)c1	-8	-3	16396*	-2	?	27
COc1ccc(Cl)cc1NC(=O)C1CCCO1 (stereo not drawn)	-6	0	4532	2	-1	18
COc1ccccc1N1CCN(C(=O)C(C)N(c2ccccc2)S(C)(=O)=O)CC1 (stereo not drawn)	-1	-4	21669*	-6	?	-2
Cc1ccc(CSc2nc3c(c(=O)[nH]2)CCC3)cc1	-2	1	20993*	-4	?	20
Cc1ccccc1CSc1nc2c(c(=O)[nH]1)CCCC2	.	-2	.	.	.	-24
COc1ccccc1N1CCN(/N=C/c2cc(OC)c(OC)c(OC)c2)CC1	-6	3	9864	-8	-3	8
COc1ccccc1NC(=O)NC(=O)c1ccccc1	0	2	3738	?	5	35
O=C(NCc1cccnc1)/C(=C/c1ccc(-c2cccc(C(F)(F)F)c2)o1)NC(=O)c1ccccc1	-2	-1	22544*	-9	?	17
O=C(c1ccccc1F)N(Cc1cccs1)C1CCS(=O)(=O)C1 (stereo not drawn)	0	4	6039	4	0	20
O=C(O)c1ccc(NS(=O)(=O)/C=C/c2ccccc2)cc1	2	2	4858	0	0	7
CCCCOc1ccc(C(=O)NCC(=O)N2CC(C)CC(C)C2)cc1 (stereo not drawn)	-3	.	4156	-1	0	.
CCCN(CCC)CCNS(=O)(=O)c1ccc2c(c1)oc(=O)n2C	-2	6	22046*	-1	?	23
